MITF TRPM1 HTS – activators of MITF-driven TRPM1 promoter activity in SK-MEL-5 cells; AID 588334; activation, % at 12.5 µM; SK-MEL-5 TRPM1-promoter luciferase, 24 h; % of positive control, neutral wells = 0; hit rate 0.75% among 300,000;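 active means mean activation of at least 80% with every replicate also reaching 80%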;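 further: 0% = neutral control wells and 100% = parthenolide positive control wells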
TRPM1 prom inh – MITF TRPM1 promoter inhibition in SK-MEL-5 cells; SK-MEL-5 TRPM1 promoter luciferase, 24 h; inhibition, % at 12.5 µM; hit rate 0.83% among 330,000; AID 488899;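 active means mean inhibition across replicates of 60% or more, whatever share of single replicates reaches that level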
Wnt bcat act – Wnt/beta-catenin pathway activation; hit rate 1.2% among 300,000; Wnt/beta-catenin reporter cell assay, activator, plate reader; AID 743398; activation, % at 9.35 µM; in the data active means activation above about 30%, passing the limit was not always enough;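 further: 0% = neutral control wells and 100% = positive control wells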
PfHsp90 yeast 2 – inhibits growth of yeast expressing Plasmodium falciparum Hsp90; S. cerevisiae expressing PfHsp90, BacTiter-Glo ATP, 48 h; yeast lacking PDR1 and PDR3 efflux regulators; inhibition, % at 9.4 µM; hit rate 0.32% among 310,000; AID 504621;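 active means every replicate shows inhibition above about 80%, whatever the replicate mean, limit read from the data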;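 further: 0% = DMSO neutral controls and 100% = 20 µM radicicol positive controls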
NSD2 inh – inhibitors of human histone methyltransferase NSD2; O96028; NSD2 peptide methylation, AlphaScreen, 120 min; inhibition, % at 12.5 µM; hit rate 0.54% among 310,000; AID 743445; in the data active means inhibition above about 50%
N-glyco inh – blocks N-linked glycosylation in D54 reporter cells. D54 ERlucT glycosylation luciferase reporter, 24 h; percent of 100 nM tunicamycin response. reporter increase, % at 12.5 µM. hit rate 0.23% among 360,000. AID 588692;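 active means mean luciferase reporter signal, scaled so untreated is 0 and the glycosylation-blocking control 100, at or above a set limit in every replicate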;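 further: luciferase carries N-glycosylation sites so blocking glycosylation raises the light; 0% = median of neutral control wells and 100% = median of 100 nM tunicamycin wells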
Active calls of the source: *; / = no result given. Sampled rows, rich in hits. Any-hit rate of the full collection: about 2.9%.

SMILES | MITF TRPM1 HTS | TRPM1 prom inh | Wnt bcat act | PfHsp90 yeast 2 | NSD2 inh | N-glyco inh
N#CSCC(=O)c1cccc2ccccc12 | -18 | 18 | 10 | 97* | -6 | 24
O=C1C=CC(=O)N1c1ccccn1 | 6 | -6 | -1 | / | -2 | 0
COc1cc(F)c(S(=O)(=O)N2CCCN(S(=O)(=O)c3cccc(N)c3)CC2)c(F)c1 | / | / | / | / | -2 | /
Cc1cc(C(=O)Nc2nc(-c3ccccn3)cs2)ccc1[N+](=O)[O-] | -7 | 7 | -2 | 36 | 1 | -1
O=C(O)c1ccccc1NC(c1ccccc1)c1ccc2cccnc2c1O (stereo unspecified) | -3 | 4 | 0 | 121* | / | 6
COc1cc(N2C[C@@]3(O)CC[C@@H](O)[C@@H](OC)[C@@H]3[C@@](C)(O)[C@@H]2CC=C(C)C)cc(OC)c1OC | / | / | -1 | / | -4 | /
COc1cccc(CNC(=O)[C@H]2CCCN2C(=O)[C@H]2CCCN2C(=O)c2ccc(F)cc2F)c1 | / | / | 0 | / | -3 | /
c1ccc(CSc2ncnc3c2ncn3C2CCCCO2)cc1 (stereo unspecified) | 100* | -107 | -4 | -14 | -1 | -6
C=CCn1c(-c2ccccc2)c[nH]c1=S | 65 | -63 | 43* | -11 | 5 | -1
Cc1ccc(C(=O)NC2CCCCN(C)C2=O)c(C)c1 (stereo unspecified) | / | / | 0 | / | / | /
COc1cc(C=C(c2nc3ccccc3s2)c2nc3ccccc3s2)ccc1O | -8 | 7 | / | 4 | 7 | 5
CCCCC[C@@H](/C=C/C1C(=O)C=C[C@H]1C/C=C\CCCC(=O)OC)OC(C)=O (stereo partly specified) | -68 | 68* | 16 | 3 | / | 8
COc1ccc(/C=N/NC(=O)c2cccc(NC(=O)c3ccccc3Cl)c2)cc1 | -9 | 13 | -1 | -11 | 0 | 34*
O=c1oc2ccccc2c(O)c1Cc1cc(Cl)c2cccnc2c1O | -5 | 9 | -3 | 90* | -6 | 4
COc1ccccc1N1CCN(S(=O)(=O)CCNC(=O)C2CCCC2)CC1 | 7 | -7 | -1 | / | -1 | 2
COc1ccc(CCN(Cc2cccs2)S(=O)(=O)c2ccc(F)cc2)cc1OC | / | / | / | / | -1 | /
COc1ccccc1NC(=O)Nc1nc2ccc(S(N)(=O)=O)cc2s1 | 87* | -87 | 21 | -29 | -2 | 6
COC(=O)C1C(=O)c2c([nH]c(C(=O)OC3CCCCCC3)c2C)CC1C (stereo unspecified) | 87* | -84 | 16 | -1 | / | -5
COC(=O)COc1ccc2c(=O)c(-c3ccccc3)coc2c1 | / | -1 | 1 | -8 | -1 | -1
COc1ccc2c(c1)[C@@H](NC(=O)c1ccncc1)[C@@H]1Cc3ccccc3[C@H]21 | / | / | -3 | / | / | /
CC(C)(C)c1ccc(S(=O)(=O)N2CCC(NC(=O)c3ccco3)CC2)cc1 | 1 | 2 | -1 | 14 | / | 2
CNC(=O)CSc1nc2c(c(=O)n(C)c(=O)n2C)n1Cc1ccc(C)cc1 | -6 | 7 | -2 | 4 | -1 | 5
CC(C)C(=O)N1CCN(c2nc3ccc(Cl)cc3s2)CC1 | 63 | -60 | 16 | -4 | -3 | -3
Oc1ccccc1/C=N/NC(=S)NC1CC2CC1C1C=CCC21 (stereo unspecified) | 31 | -30 | 49* | -22 | 3 | 9
O=C(Nc1ccc(-c2nc3ncccc3o2)cc1)c1ccc([N+](=O)[O-])o1 | -77 | 77* | 0 | -8 | 1 | -7
CC(OC(=O)c1cccs1)C(=O)NCCc1ccccc1 (stereo unspecified) | -10 | 9 | -1 | 5 | -5 | -2
COc1ccc(C2=Cc3ccc(OC(C)=O)cc3OC2)cc1 | 103* | -95 | 14 | -35 | / | -5
CCNC(=S)Nc1sc2c(c1C#N)CCC(C)C2 (stereo unspecified) | / | -10 | 12 | -22 | 2 | 0

Bioassay records as filed in PubChem.
